# Screens: PubChem BioAssay, National Center for Advancing Translational Sciences (NCATS)
# In the library only some 18% were active in any assay of this set; here they are far more common.
# DT40 TDP1 no CPT = qHTS for Inhibitors of human tyrosyl-DNA phosphodiesterase 1 (TDP1): qHTS in cells in absence of CPT | DT40 Tdp1-/- hTDP1 cells, no CPT, ATP luminescence, 48 h | hit rate 15% among 420,000 | Potency, µM (top dose mostly 46.2 µM), inactives show top-dose activity change, negative = growth inhibition, hits mostly inhibitors; note: potency is the fitted concentration of half-maximal effect; % is set by controls: 0 for no effect and ±100 for the full control effect; nearly all actives have a fitted effect of over 55% in size
#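 Readout: luminescence from CellTiter-Glo after 30 min in the dark at RT. Cells: DT40 Tdp1-/- with stable hTDP1, 400/well. Exposure: compounds alone, ≥48 hr, 37 °C.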
# TDP1 inh = qHTS Assay for Inhibitors of Tyrosyl-DNA Phosphodiesterase (TDP1). Tyrosyl-DNA phosphodiesterase 1 (Homo sapiens), Q9NUW8. recombinant TDP1, AlphaScreen DNA substrate cleavage. Potency, µM (top dose mostly 130 µM), without a hit: at the highest dose activity change, negative = inhibition, actives largely listed as inhibitors. hit rate 0.28% among 350,000. AID 485290, 2010; note: potency is the fitted concentration of half-maximal effect; % is set by controls: 0 for no effect and ±100 for the full control effect; nearly all actives have a fitted effect of over 40% in size
# Target sequence (Q9NUW8 whole entry, looked up): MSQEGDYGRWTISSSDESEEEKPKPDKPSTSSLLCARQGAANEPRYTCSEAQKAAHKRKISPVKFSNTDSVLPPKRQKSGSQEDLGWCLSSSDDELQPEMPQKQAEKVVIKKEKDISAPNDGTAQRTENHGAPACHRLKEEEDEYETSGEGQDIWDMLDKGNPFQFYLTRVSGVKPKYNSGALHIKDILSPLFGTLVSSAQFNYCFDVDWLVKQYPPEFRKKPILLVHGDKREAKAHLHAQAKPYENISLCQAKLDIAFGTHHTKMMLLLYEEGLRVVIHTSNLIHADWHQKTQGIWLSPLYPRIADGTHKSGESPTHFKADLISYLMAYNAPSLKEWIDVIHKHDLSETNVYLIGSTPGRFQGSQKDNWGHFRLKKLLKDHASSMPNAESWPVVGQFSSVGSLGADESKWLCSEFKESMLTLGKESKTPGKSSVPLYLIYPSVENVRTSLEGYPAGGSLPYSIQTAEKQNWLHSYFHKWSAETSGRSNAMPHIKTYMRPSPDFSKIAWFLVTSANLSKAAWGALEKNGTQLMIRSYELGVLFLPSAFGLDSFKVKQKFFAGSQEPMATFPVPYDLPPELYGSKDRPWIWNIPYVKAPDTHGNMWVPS
#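 Recombinant human Tdp1 (E. coli-expressed, 1 nM final) preincubated with compounds 15 min at room temperature, then 5'-biotin/3'-phosphotyrosine-FITC DNA substrate (15 nM final) added for 5 min. AlphaScreen beads (10 ug/ml final) added 10 min; cleavage lowers signal.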
# HepG2 tox = qHTS for Inhibitors of TGF-b: Cytotox Counterscreen. HepG2 CAGA-GFP viability, ATP luminescence, 18 h. Potency, µM (doses to about 46.1 µM), for inactives: top-dose activity change, negative = cytotoxicity, most hits filed as cytotoxic. hit rate 0.76% among 410,000. AID 588856, 2011; note: potency is the fitted concentration of half-maximal effect
#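 CellTiter-Glo luminescence gave cytotoxicity after 18 hours at 37 degrees C. The cells were HepG2 CAGA-GFP in 1% FBS DMEM, stimulated with 500 pg/mL TGF-beta after compound addition. %Activity was normalised to no-cell wells (complete cell-killing) and DMSO (no toxicity), and curves were fitted and classified.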
# DT40 TDP1 CPT = qHTS for Inhibitors of human tyrosyl-DNA phosphodiesterase 1 (TDP1): qHTS in cells in presence of CPT | hit rate 12% among 420,000 | Potency, µM (titrated, usually from 46.2 µM), for inactives: top-dose activity change, negative = growth inhibition, actives largely listed as inhibitors | chicken DT40 Tdp1-/-;hTDP1 cells + 20 nM CPT, ATP luminescence, 48 h | AID 686979, 2013; note: potency is the fitted concentration of half-maximal effect; % is set by controls: 0 for no effect and ±100 for the full control effect; nearly all actives have a fitted effect of over 55% in size
#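 Chicken DT40 Tdp1-/- cells complemented with human TDP1, 400 cells/well, exposed to compounds plus 20 nM camptothecin for at least 48 h at 37 C; viability read as ATP content by CellTiter-Glo luminescence.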
# TGFb inhibitor = qHTS for Inhibitors of TGF-b; hit rate 1.2% among 410,000; Potency, µM (series often up to 46.1 µM), inactives show at the highest dose activity, negative = inhibition, usual class: inhibitors; HepG2 CAGA-GFP TGF-b/SMAD3 reporter, GFP fluorescence, 18 h; TGF-beta stimulated, 500 pg/mL final; note: potency is the fitted concentration of half-maximal effect; % is set by controls: 0 for no effect and ±100 for the full control effect; nearly all actives have a fitted effect of over 65% in size
#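 First, reporter cells (HEPG2 CAGA-GFP) rested 2 h at 37 degrees C. Next, compounds were pinned in and TGF-beta added to 500 pg/mL final. After 18 h, GFP was imaged per cell and summed per well.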
# IL-1B inflam inh = qHTS for Inhibitors of Inflammasome Signaling: IL-1-beta AlphaLISA Primary Screen; THP-1 LPS/ATP IL-1B secretion, AlphaLISA, 16 h; active compounds read low; activity change, % at 57.5 µM; hit rate 4.7% among 360,000; AID 743279, 2014; in the data active = activity change below about -50%; inconclusive = mostly about -30% to -49%; note: % is set by controls: 0 for no effect and ±100 for the full control effect
#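 THP-1 cells pretreated 1 hr with compounds (up to 57.5 uM final), then stimulated with LPS (250 ng/mL final) plus ATP (1.25 mM final); secreted IL-1B measured by AlphaLISA after 16 hr, decreased signal indicating inhibition.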
# An asterisk follows results filed as active; i = inactive; ? = inconclusive; . = no result given; [ ] = dose if it differs, or a comment. Unless noted, calls come from the whole dose curve; as a rule, active = well fitted curve in the direction sought with a large enough effect; inconclusive = small, poorly fitted or top-dose-only effect, or another doubt; inactive = no such curve, though single readings can be large; an effect the other way counts as inactive or inconclusive.
SMILES,DT40 TDP1 no CPT,TDP1 inh,HepG2 tox,DT40 TDP1 CPT,TGFb inhibitor,IL-1B inflam inh
CCOc1ccccc1NC(=O)CSc1nc2ccccc2nc1N1CCOCC1,21µM*,-5%,-24%,23µM*,?,12
CC(NCc1cc(Br)ccc1OCC(=O)NCc1ccccc1)c1ccccc1 (stereo not drawn),?,-5%,-89%,?,13µM*,-68*
CCOCCCn1c(SCC(=O)Nc2ccc(NC(C)=O)cc2)nc2ccccc2c1=O,-6%,0%,8%,-13%,-1%,0
COc1cc(NC(=O)Cc2ccccc2)cc(OC)c1,?,6%,-19%,7%,-13%,-15
CCCCc1cc(=O)oc2cc(OCC(=O)NCCN3CCOCC3)ccc12,7%,1%,7%,-4%,2%,-2
CC[C@H](C)[C@H](NC(=O)[C@H](N)Cc1ccc(O)cc1)C(=O)N[C@@H](CC(N)=O)C(=O)N[C@@H](CC(C)C)C(=O)N[C@H](C(=O)N[C@@H](C(=O)N[C@@H](CCCN=C(N)N)C(=O)N[C@@H](CCC(N)=O)C(=O)N[C@@H](CCCN=C(N)N)C(=O)N[C@H](Cc1ccc(O)cc1)C(N)=O)[C@@H](C)O)[C@@H](C)CC,.,7%,.,.,.,.
COc1ccc(S(=O)(=O)c2cc3cc(C(C)(C)C)cc(O)c3oc2=O)cc1,-32%,7%,-41%,?,?,.
O=C1c2ccccc2C(=O)N1c1ncc(Cc2ccc(Cl)cc2)s1,?,5%,-8%,18µM*,-19%,15
Cc1ccc(Cn2c(=O)c3ccccc3n3c(-c4cccc(O)c4)nnc23)cc1,?,6%,-9%,?,-3%,.
COc1ccc(NCc2cc3cc4c(cc3n(CC(=O)Nc3cccc(F)c3)c2=O)OCO4)cc1,.,11%,8%,.,-5%,.
Cn1c(NCc2ccccc2F)nc2cc(-c3ccsc3)sc2c1=O,23µM*,.,-29%,?,?,3
CCn1c(=O)cc(SCC(=O)Nc2cccc(SC)c2)c2ccccc21,?,-5%,-28%,-25%,?,-9
Cc1ccc(S(=O)(=O)Nc2ccc3nc(-c4cccc(Cl)c4)oc3c2)cc1,?,5%,0%,?,-2%,.
CC(C)(C)NC(=S)Nc1ccc(Nc2ccccc2)cc1,16µM*,10%,13µM*,15µM*,?,?
Cc1cnc(C(=O)OCC(=O)Nc2cc(S(=O)(=O)N3CCOCC3)ccc2Cl)cn1,5%,-1%,7%,-6%,-12%,8
CCOc1cc(/C=C2/N=C(C)C(C(=O)OC)=C2O)ccc1O,-1%,3%,-14%,-3%,16%,10
O=C(N/N=C/c1ccccn1)c1cc(-c2ccc(Br)cc2)nc2ccccc12,1.8µM*,6%,-9%,2.6µM*,?,-96*
COc1ccc(/C=C/C(=O)N2CCN(S(=O)(=O)c3ccccc3Br)CC2)cc1OC,?,1%,-27%,?,-28%,?
O=C(Nc1ccc(Nc2ccccc2)cc1)C(Cl)Cl,1.8µM*,8%,-77%,1.2µM*,13µM*,-89*
CCOc1cccc(-c2nn(-c3ccccc3)cc2/C=C(/C#N)C(=O)NCCCn2ccnc2)c1,?,10%,-113%,?,?,-99*
C[C@H](CO)N1C[C@H](C)[C@@H](CN(C)C(=O)c2ccncc2)OCc2cnnn2CCCC1=O,-24%,.,-1%,-5%,-8%,-4
CN(C)C(=O)CCc1ccc2c3c([nH]c2c1)[C@]1(CCc2ccccc2)[C@@H](C(=O)N2CCCCC2)C[C@H](CC(=O)NCCCn2ccnc2)C(=O)N1CC3,11%,1%[56.1 µM],-4%,-8%,5%,-9
CCN1CCN(c2cc(C)c3cc(NC(=O)c4ccc(C)c(C)c4)ccc3n2)CC1,18µM*,.,-12%,?,-1%,-7
CCOC(=O)c1cnc(-c2ccccc2)nc1Oc1ccc(Cl)c(Cl)c1,-4%,4%,2%,-4%,10%,14
O=S(=O)(c1ccccc1)c1cnc(-c2ccccc2)nc1N1CCCC1,18µM*,.,-15%,-27%,-4%,-10
SMILES,DT40 TDP1 no CPT,TDP1 inh,HepG2 tox,DT40 TDP1 CPT,TGFb inhibitor,IL-1B inflam inh
COc1ccc(CN2C(=O)c3ccccc3C(/C=N/OCc3ccc(Cl)cc3)C2=O)cc1 (stereo not drawn),12µM*,-9%,-57%,13µM*,?,8
O=C1c2ccccc2-c2nnc(-c3ccccc3)cc21,5.2µM*,4%,-33%,3.7µM*,10%,31
Cc1cccc(NC(=S)NCC(C)CSc2ccc(Cl)cc2)c1 (stereo not drawn),16µM*,1%,14µM*,?,13µM*,-9
Cc1ccc(-c2nc(N3CCN(C)CC3)c3ccccc3n2)cc1,?,.,-39%,?,-8%,?
Cc1cc(Cl)c(S(=O)(=O)N2CCCCCC2)cc1OCC(=O)NC1CCCCC1,1%,1%,12%,-8%,-20%,-6
COCCCn1c(SCC(=O)Nc2ccc3c(c2)OCCO3)nnc1-c1ccoc1C,-1%,3%,9%,-5%,-28%,-6
O=c1nc2n(c3ccc(Br)cc13)CCS2,?,0%,5%,-1%,15%,-14
COc1ccc(NC(=O)Nc2cc(C)ccc2OC)cc1,-17%,-4%,1%,-17%,5%,-16
CC(C)(C)c1ccc(S(=O)(=O)N2CCN(c3ccccn3)CC2)cc1,0%,4%,14%,?,7%,3
NC1=NC[C@H](Cc2ccccc2)N1CC1CCCCC1,12µM*,.,-11%,10µM*,-9%,-13
Cc1cccc(OCC(=O)OCc2cc(=O)n3nc(C4CCCCC4)sc3n2)c1,-9%,8%,11%,-17%,2%,.
C[C@@H](NC(=O)c1nc[nH]c1C(=O)N[C@@H](CCCCNC(=O)OC(C)(C)C)C(=O)OC(C)(C)C)c1ccccc1,-94%,8%,-57%,?,?,-25
COc1ccc(C2Nc3ccccc3C(=O)N2Cc2ccco2)cc1 (stereo not drawn),13µM*,4%,10%,?,-4%,.
O=C(CCC1CCCN(C(=O)C2=CCCC2)C1)N1CCN(c2ccccn2)CC1 (stereo not drawn),23µM*,6%,14%,-21%,-2%,1
C=C1CC2C(=O)N(Cc3cc(OC)ccc3OC)C(C(=O)OCC)(C(=O)OCC)C1N2C(=O)OC(C)(C)C (stereo not drawn),?,7%,-4%,21µM*,-16%,0
